# Structures can show the parent of a compound that is named as a salt. ± gives the standard deviation of the averaged measurements.
# Tested on: RDEB dermal fibroblasts EB119
# Test: day of extracellular matrix detachment from plate (days); higher = delayed detachment (less fibrotic matrix)
# Conditions: compound concentration: 10 uM
row,Structure (SMILES),day of extracellular matrix detachment from plate
1,C=CC[C@@H]1/C=C(\C)C[C@H](C)C[C@H](OC)[C@H]2O[C@@](O)(C(=O)C(=O)N3CCCC[C@H]3C(=O)O[C@H](/C(C)=C/[C@@H]3CC[C@@H](O)[C@H](OC)C3)[C@H](C)[C@@H](O)CC1=O)[C@H](C)C[C@@H]2OC [Tacrolimus (FK506)],20.7 ± 1.1
2,COCCCOc1ccnc(C[S+]([O-])c2nc3ccccc3[nH]2)c1C (centres undefined) [Rebeprazole sodium],25
3,CC(C)[C@H]1C(=O)N[C@@H](CCCNC(=N)N)C(=O)NCC(=O)N[C@@H](CC(=O)O)C(=O)N[C@H](Cc2ccccc2)C(=O)N1C [Cilengitide],4
4,CN1CCC(COc2cnc(-c3cccc(Cn4nc(-c5cccc(C#N)c5)ccc4=O)c3)nc2)CC1,15.5 ± 3.5
5,CSc1ccc2c(c1)N(CCC1CCCCN1C)c1ccccc1S2 (centres undefined) [Thioridazine HCl],39
6,CCCN(CCC)C(=O)C1=Cc2ccc(-c3ccc(C(=O)N4CCCC4)cc3)cc2N=C(N)C1 [Motolimod (VTX-2337)],26 ± 1.4
7,CCN(CC)CCCC(C)Nc1ccnc2cc(Cl)ccc12 (centres undefined) [Chloroquine Phosphate],35.3 ± 1.1
8,CNC(=O)[C@H](Cc1ccccc1)NC(=O)[C@H](CC(C)C)[C@H](CSc1cccs1)C(=O)NO [Batimastat (BB-94)],18
9,Nc1nc(NC2CC2)c2ncn([C@H]3C=C[C@@H](CO)C3)c2n1 [Abacavir sulfate],27
10,O=C1C(O)=C([C@H]2CC[C@H](c3ccc(Cl)cc3)CC2)C(=O)c2ccccc21 [Atovaquone],26 ± 1.4
11,CCOC(=O)[C@H]1O[C@@H]1C(=O)N[C@@H](CC(C)C)C(=O)NCCC(C)C [Aloxistatin],25
12,CCN(CCO)CCCC(C)Nc1ccnc2cc(Cl)ccc12 (centres undefined) [Hydroxychloroquine Sulfate],32
13,CC(C)(CO)[C@@H](O)C(=O)NCCCO [D panthenol],26 ± 1.4
14,O=C(O[C@H]1CN2CCC1CC2)N1CCc2ccccc2[C@@H]1c1ccccc1 [Solifenacin succinate],33.3 ± 1.1
15,O=C(O)CCCCCCCC(=O)O [Azelaic acid],26.3 ± 1.1
16,CCCCCCCCc1ccc(CCC(N)(CO)CO)cc1 [Fingolimod (FTY720) HCl],26 ± 1.4
17,OC(c1cc(C(F)(F)F)nc2c(C(F)(F)F)cccc12)C1CCCCN1 (centres undefined) [Mefloquine HCl],39
18,Cc1cc(/C=C/C#N)cc(C)c1Nc1ccnc(Nc2ccc(C#N)cc2)n1 [Rilpivirine],39
19,C[N+](C)(CCOc1ccccc1)Cc1ccccc1.O=C([O-])c1cc2ccccc2cc1O [Bephenium Hydroxynaphthoate],26 ± 1.4

# — the supplement of paper PMC11018630
